# Reference: PubChem BioAssay AID2330 (Broad Institute, 2010)
# In all, about 37,000 compounds went through this assay and about 2,800 (7.6%) were called active. Not shown: some 1% with an inconclusive outcome. The entries come from a sample that favours actives as a whole. Values without a mark were called inactive. Cut-off read from the data, not from the text of the source: active = inhibition above about 80%; inconclusive = no clear call, values can overlap the other calls; inactive = below that.
# Experiment: NOMO-1 AML cell viability reduction, primary screen, STK33 inhibitor project, CellTiter-Glo luminescence (AID 2330)
# Details: NOMO-1 AML viability, 72 h, active compounds read high, concentration not given here
row,SMILES,inhibition
1,CC(C)NC(=O)Nc1ccc2c(c1)C(=O)N([C@@H](C)CO)C[C@@H](C)[C@H](CN(C)C(=O)NC1CCCCC1)O2,30.5%
2,Cc1noc(C)c1NC(=O)Nc1ccc2c(c1)C(=O)N([C@H](C)CO)C[C@H](C)[C@H](CN(C)Cc1ccc(Oc3ccccc3)cc1)O2,30%
3,O=C(O)C1CC=CCC1C(=O)Nc1ccc(C(=O)N2CCCCC2)c(Cl)c1 (centres undefined),2.77%
4,CN1CCN(C(=O)CCc2nc(-c3ccc(Cl)cc3)no2)CC1,-5.54%
5,Cc1ccc(S(=O)(=O)N(C)C[C@H]2OCCCC[C@@H](C)Oc3ccc(NS(C)(=O)=O)cc3C(=O)N([C@H](C)CO)C[C@@H]2C)cc1,20.5%
6,COC(=O)c1c(C)n(CCNc2ccc([N+](=O)[O-])cc2)c2ccc(O)cc12,32.6%
7,CCOC(=O)c1cnc2cc(C(F)(F)F)ccc2c1N1CCCCCC1,13.2%
8,COc1ccc(NC(=O)Nc2ccc3c(c2)C(=O)N([C@@H](C)CO)C[C@H](C)[C@@H](CN(C)Cc2ccc4c(c2)OCO4)O3)cc1,25%
9,CCN1CCN(C(=O)N[C@@H](C(=O)N[C@@H]2C(=O)N3C(C(=O)O)=C(CSc4nnnn4C)CS[C@H]23)c2ccc(O)cc2)C(=O)C1=O,16.9%
10,C[C@H](CO)N1C[C@H](C)[C@@H](CN(C)Cc2ccc3c(c2)OCO3)Oc2c(NC(=O)C3CCOCC3)cccc2C1=O,20.1%
11,C[C@@H]1CN([C@H](C)CO)C(=O)Cc2cc(NC(=O)Nc3ccc(F)cc3)ccc2O[C@@H]1CN(C)C(=O)Nc1ccc2c(c1)OCO2,10.5%
12,C[C@@H]1CN([C@@H](C)CO)C(=O)c2cccc(NC(=O)CCCCCC(=O)Nc3ccccc3N)c2O[C@@H]1CN(C)CC1CCCCC1,125% (active)
13,C[C@@H]1CN([C@H](C)CO)C(=O)Cc2cc(NC(=O)Nc3ccccc3)ccc2O[C@H]1CN(C)Cc1ccc(Cl)c(Cl)c1,30.1%
14,C[C@H]1CN([C@@H](C)CO)C(=O)c2cccc(NC(=O)Nc3ccc(C(F)(F)F)cc3)c2O[C@@H]1CN(C)Cc1ccccc1,72.2%
15,Cn1nnc2cc(C(=O)N(CCO)c3ccccc3)ccc21,-5.36%
16,C/C=C(/C)C(=O)OC1Cc2c(ccc3ccc(=O)oc23)OC1(C)C (centres undefined),9.99%
17,Cc1ccc(CC2C(=O)N(c3cccc(C(F)(F)F)c3)C(=O)C2C)cc1 (centres undefined),54.7%
18,C[C@H]1CN([C@@H](C)CO)C(=O)c2cc(NC(=O)C3CC3)ccc2O[C@@H]1CN(C)Cc1ccc(Oc2ccccc2)cc1,16.2%
19,C[C@@H]1CN([C@H](C)CO)C(=O)Cc2cc(NC(=O)Nc3cccc4ccccc34)ccc2O[C@@H]1CN(C)Cc1ccc(C(=O)O)cc1,20.5%
20,NC(CC(=O)Nc1ccc(Cl)cc1)C(=O)O (centres undefined),16.1%
21,Cc1cccc(N(CC(=O)Nc2cccc([N+](=O)[O-])c2)S(C)(=O)=O)c1C,-1.91%
22,C[C@H](CO)N1C[C@H](C)[C@H](CN(C)C(=O)Nc2ccc(C(F)(F)F)cc2)Oc2ccc(NC(=O)Nc3ccccc3)cc2C1=O,85.9% (active)

row,SMILES,inhibition
1,COc1ccc(CN(C)C[C@H]2Oc3c(NS(=O)(=O)c4ccc(Cl)cc4)cccc3C(=O)N([C@H](C)CO)C[C@@H]2C)cc1,-1.33%
2,C[C@@H]1CN([C@H](C)CO)C(=O)c2cccc(NC(=O)NC3CCCCC3)c2O[C@@H]1CN(C)CC1CCCCC1,-0.946%
3,C[C@H]1O[C@@H](O[C@H]2[C@@H](O)C[C@H](O[C@H]3[C@@H](O)C[C@H](O[C@H]4CC[C@]5(C)C6C[C@@H](O)[C@]7(C)[C@@H](C8=CC(=O)OC8)CC[C@]7(O)C6CC[C@@H]5C4)O[C@@H]3C)O[C@@H]2C)C[C@H](O)[C@@H]1O (some centres undefined),112% (active)
4,COC(=O)c1sc(SC)c(-c2ccn(S(=O)(=O)c3ccc(Cl)cc3)n2)c1C,-4.42%
5,Cc1ccc(C23CC4CC(CC(CN)(C4)C2)C3)cc1C,116% (active)
6,C[C@H]1CN([C@@H](C)CO)C(=O)c2cccc(NC(=O)CCCCCC(=O)Nc3ccccc3N)c2O[C@@H]1CN(C)CC1CCCCC1,139% (active)
7,Cc1noc(C)c1NC(=O)Nc1cccc2c1O[C@@H](CN(C)CC1CCCCC1)[C@H](C)CN([C@@H](C)CO)C2=O,-7.61%
8,C[C@H](CO)N1C[C@H](C)[C@H](CN(C)S(C)(=O)=O)Oc2ccc(NC(=O)Nc3ccc(F)cc3)cc2C1=O,14.7%
9,Cc1noc(C)c1NC(=O)N(C)C[C@@H]1Oc2ccc(NC(=O)Nc3ccc(C(F)(F)F)cc3)cc2C(=O)N([C@H](C)CO)C[C@@H]1C,7.38%
10,COc1ccc(S(=O)(=O)Nc2ccc3c(c2)C(=O)N([C@H](C)CO)C[C@H](C)[C@@H](CN(C)Cc2ccc(-c4ccccc4)cc2)O3)cc1,39.1%
11,COc1cc(O)cc(C)c1C(=O)OC1C(CO)OC(n2ccc(=O)[nH]c2=O)C1OC(C)=O (centres undefined),6.97%
12,O=[N+]([O-])c1ccc(NCCNCc2cccnc2)cc1,-20%
13,COc1ccc(C)c(Cn2c(-c3nonc3N)nc3ccccc32)c1,112% (active)
14,CC(=O)Nc1ccc(NC(=O)CC2C(=O)Nc3ccccc3N2C(C)=O)cc1 (centres undefined),-5.07%
15,O=S(=O)(c1ccc(Cl)cc1)c1nc(-c2ccccc2F)oc1NCCN1CCOCC1,16.2%
16,CC(=O)Oc1ccc(N(C(C)=O)S(=O)(=O)c2ccc(Cl)cc2)cc1,42.4%
17,C[C@H]1CN([C@@H](C)CO)C(=O)c2cc(NC(=O)Nc3cccc4ccccc34)ccc2O[C@@H]1CN(C)C,-2.04%
18,Cc1ccc(S(=O)(=O)Nc2ccc3c(c2)CC(=O)N([C@H](C)CO)C[C@@H](C)[C@H](CN(C)Cc2ccc(C(F)(F)F)cc2)O3)cc1,108% (active)
19,COc1ccc2nc3c(nc2c1)C(=O)c1ccccc1C3=O,29.2%
20,CC(C)NC(=O)N(C)C[C@H]1Oc2ccc(NC(=O)CCCCCC(=O)Nc3ccccc3N)cc2CC(=O)N([C@@H](C)CO)C[C@H]1C,7.18%
21,C[C@@H]1CN([C@@H](C)CO)C(=O)c2cccc(NC(=O)c3ccncc3)c2O[C@H]1CN(C)S(=O)(=O)c1ccc(F)cc1,19.5%
22,C[C@H]1CN([C@@H](C)CO)C(=O)Cc2cc(NS(=O)(=O)c3cccs3)ccc2O[C@@H]1CN(C)Cc1ccc(Oc2ccccc2)cc1,78.4%
